Experimental findings from PubChem BioAssay (NCI) are described below.

Several values for one entry are separate records, joined by “and”; a condition that tells them apart may be missing. Equal values may be shown once. The panel holds about 83,000 compounds, 20% with a hit somewhere; the sample as a whole holds those more often.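 48-hour exposure, single concentration, 96-well plates; percent growth endpoint where 0 means no net growth. Active: below 10.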 Activity calls are given as the source filed them.

The test concerns HL-60(TB) leukemia. The test can be described thus: NCI-60 one-dose screen, 48 h (100 = growth as untreated, 0 = no growth, -100 = all killed). To be noted: 10 µM unless noted.
Turning to `C/C(O)=C(/C=N\C(=S)Nc1ccc(S(=O)(=O)Nc2nccs2)cc1)C(=O)Nc1ccccc1C`, the growth was 105% (inactive). For the compound `O=c1c2cc(-c3ccccc3)sc2nc2sc(-c3ccccc3)nn12`, the growth was 96.4% (inactive). For the compound `CC(=O)N1N=C(C2C(=O)N(C)C(=O)N(C)C2=O)CC1c1ccccc1C(=O)O` (configuration not stated), the growth is 92.2% (inactive).

Consider `Cn1c(=O)c2c(nc3n2CCN(CCc2ccc(OCCN4CCOCC4)cc2)C3)n(C)c1=O`, for which the growth is 101% (inactive).

`COc1cc2c3c(c4c5ccccc5[nH]c4c2c(OC)c1OC)C(=O)N(CCN1CCOCC1)C3=O`: the growth is 69% (inactive).

With `Cc1ccc(Nc2c(C(N)=O)cnc3ccc(-c4csc(N)n4)cc23)cc1`, the growth is 109% (inactive). Regarding `COc1cc(-c2cc(-c3nc4ccccc4[nH]3)[nH]n2)cc(OC)c1OC`, the growth was -22.9% (active). The value for `COc1ccc(/C=C2/SC(=S)NC2=O)c(OC)c1OC` was 83.8% (inactive); that for `COc1cc2c(c(OC)c1OC)-c1ccc(OC)c(=O)cc1[C@@H](NC(=O)CCl)CC2` was -7.51% (active); that for `COc1ccc(S(=O)(=O)NCCNc2nccc(-c3c(-c4cccc(F)c4)nc4sccn34)n2)cc1` was 58.8% (inactive). In the case of `N#C/C(=C/c1cc([N+](=O)[O-])ccc1Cl)C(N)=O`, the growth was 91.7% (inactive).

Regarding `CCNC(=O)c1[nH]cc(-c2ccccc2)c1-c1cc(OC)c2c(c1OC)OCO2`, the growth was 94.7% (inactive). For `CN1CCc2c(Sc3ccc(C(=O)NO)cc3)c3ccccc3n2C1`, the growth is 60.3% (inactive).

In the case of `COc1ccc(N2CCC(=O)NC2=S)cc1`, the growth is 101% (inactive). Regarding `O=C(O)/C(=C\c1ccc(Cl)cc1)c1ccc(Cl)cc1`, the growth was 53.3% (inactive). As to `O=C(Nc1ccc(C(=O)O)c(O)c1)c1ccccc1`, the growth is 99% (inactive) and 105% (inactive).

As to `Fc1cccc(CNc2c3ccccc3nc3ccccc23)c1F`, the growth is 76% (inactive). `c1nc(SC2=NCCN2)c2[nH]cnc2n1`: the growth is 22.6% (inactive).

In the case of `CC(C)Cc1ccc(C(C)C(=O)NCc2ccc(Cn3c(=O)sn(CCCCl)c3=O)cc2)cc1` (configuration not stated), the growth was 102% (inactive) and -23.6% (active).

For `O=C(NC1CCN(Cc2ccccc2)CC1)c1cc2nc(-c3ccc(Cl)s3)cc(C(F)(F)F)n2n1`, the growth is 58.6% (inactive). The value for `O=C(Cn1ccc2ccccc21)Nc1ccc(-c2nc3ccccc3s2)cc1` was 99.9% (inactive); that for `C#COc1cccc(Nc2c(C#N)cnc3ncc(NC(=O)CCl)cc23)c1` was 19.6% [6.25 µM] (inactive); that for `O=S(=O)(c1ccc(NC(=S)NC23CC4CC(CC(C4)C2)C3)cc1)N1CCCCC1` was -29.2% (active).

As for `Cc1ccn2cc(Cc3cc(=O)oc4c3ccc3ccccc34)c(=O)nc2c1`, the growth is 86.1% (inactive).

For `Cc1n[nH]c(C)c1N=Nc1cccc2c1C(=O)c1ccccc1C2=O`, the growth is 96.3% (inactive). Take `CNC(=O)CN1CCC(Oc2cc3c(Nc4cccc(Cl)c4F)ncnc3cc2OC)CC1`: the growth is 86.9% (inactive). `Cc1cc(N2CCOCC2)nc(N2CCOCC2)n1`: the growth was 97.9% (inactive).
